Here are results for 91 molecules from PubChem BioAssay AID504850 (National Center for Advancing Translational Sciences (NCATS), 2011).

The structures appear in SMILES notation. The campaign covered roughly 2,300 compounds. About 1,200 (52%) were called active. About 34% were inconclusive and are not listed. Calls come from the whole dose curve; as a rule, active = well fitted inhibition curve with a large enough effect; inconclusive = small, poorly fitted or top-dose-only effect, or effect the other way; inactive = no such curve, though single readings can be large or run the other way. The set was probably picked from earlier hits. The list shows a part of the results.
% is set by controls: 0 for no effect and ±100 for the full control effect; potency is the fitted concentration of half-maximal effect.

This experiment is described as follows: Confirmation screen for delayed death inhibitors of the malarial parasite plastid, 48 hour incubation. Note: nearly all actives have a fitted effect of over 65% in size. Particulars: P. falciparum-infected erythrocytes, luciferase growth; series mostly up to 28.7 µM; activity change, negative = inhibition: at the top concentration. The method in brief:
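Single-generation (48 h, 37 C) exposure of integrated firefly luciferase-reporter P. falciparum in red cells, 0.1% parasitemia at 2% hematocrit, Albumax-supplemented RPMI. Falling luciferase signal marks parasite growth inhibition.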
Consider `Cc1ccc(C(=O)N/C(=C\c2ccc(-c3ccc(Cl)cc3)o2)C(=O)NCCCN(C)C)cc1`, for which the Potency is 3.98 µM (active). In the case of `CC1=NCCN1CCNC(=O)Nc1ccc(F)cc1`, the “activity change, negative = inhibition” value is 2.48% (inactive). With `CCN(CC)C1=N/C(=C\c2ccc(OC)cc2)C(=O)N1c1ccccc1`, the Potency is 14.1 µM (active).

Consider `COc1ccc(CCNc2cc(C)nc3c(-c4ccc(Cl)cc4)c(C)nn23)cc1OC`, for which the Potency was 12.6 µM (active). As for `CCC(C)NC(=O)c1cc(Cl)c(NC(=O)C2=C(C)OCCS2)cc1OC` (stereo unspecified), the Potency was 11.2 µM (active).

Regarding `Cc1ccc(OCC(=O)Nn2cnnc2)c(Br)c1`, the “activity change, negative = inhibition” value was 2.15% (inactive).

As to `Cc1cc(=O)nc2c3ccccc3n(CC(=O)NCCC3=CCCCC3)n12`, the Potency was 12.6 µM (active).

On to `O=C(CSc1c2c(nc3ccccc13)CCCC2)NCc1ccco1`, for which the “activity change, negative = inhibition” value was -14.6% (inactive). Regarding `CC(=O)Nc1ccc(Nc2nnc(-c3ccc(C)c(S(=O)(=O)NCC4CCCO4)c3)c3ccccc23)cc1` (stereo unspecified), the “activity change, negative = inhibition” value was -0.717% (inactive).

Consider `CCOc1ccc2c(c1)OC(c1ccccc1)(C(F)(F)F)NC2=O` (stereo unspecified), for which the Potency is 2 µM (active). Consider `Cc1cc(NC(=O)CN2C(=O)NC(c3ccccc3)(c3ccc(C)c(C)c3)C2=O)no1` (stereo unspecified), for which the Potency was 14.1 µM (active).

Regarding `CCC1CCCCN1CCCNC(=O)Cn1c(=O)c2cccn2c2cccnc21` (stereo unspecified), the “activity change, negative = inhibition” value was -8.96% (inactive).

With `COC(=O)c1c(-c2ccccc2)csc1NC(=O)c1c(-c2ccccc2)noc1C`, the Potency was 14.1 µM (active). On to `C#Cc1ccc(CN2CCN(CCCc3ccccc3)C(CCO)C2)cc1` (stereo unspecified), for which the Potency is 11.2 µM (active).

Regarding `Cc1ccc(NC(=O)CN(C)C(=O)c2cccc(S(=O)(=O)NCc3ccco3)c2)cc1`, the “activity change, negative = inhibition” value was -19.7% (inactive). `O=C(CSc1nc2ccccc2c(=O)n1Cc1ccc(C(=O)NC2CC2)cc1)NCc1ccco1`: the Potency was 14.1 µM (active). On the same count and under the same terms, to `Cc1cc(C(=O)N2CCCC(N3CCN(c4cccc(C(F)(F)F)c4)CC3)C2)c(C)o1` (stereo unspecified) belongs 12.6 µM (active).

`COc1ccccc1CCNC(=O)CCn1nc(C)c2c(C)n(-c3ccccc3)nc2c1=O`: the Potency was 14.1 µM (active). The same measure, in the same setting: to `O=C(Nc1nnc(SCc2ccc(F)cc2)s1)c1ccccn1` belongs 3.55 µM (active); to `O=C(CC(c1ccccc1)c1cc(Br)ccc1O)NCCN1CCOCC1` (stereo unspecified), 12.6 µM (active); to `O=C(Nc1ccc(C2=NCCN2)cc1)c1ccc(C(=O)Nc2ccc(C3=NCCN3)cc2)c(Cl)c1`, 0.891 µM (active).

With `CCc1nn2c(=O)cc(COc3ccc(NC(=O)c4ccco4)cc3)nc2s1`, the “activity change, negative = inhibition” value was -43.4% (inactive). In the case of `O=C(CSc1nc2cc([N+](=O)[O-])ccc2n1-c1ccccc1)NCc1ccc2c(c1)OCO2`, the Potency is 11.2 µM (active). Take `Cn1cc([N+](=O)[O-])c(C(=O)Nc2nccs2)n1`: the “activity change, negative = inhibition” value was 0.495% (inactive). Take `Fc1ccc(Nc2nc(N3CCOCC3)nc(N3CCOCC3)n2)cc1`: the Potency is 14.1 µM (active). On to `Cc1c(CC(=O)N2C[C@H]3C[C@@H](C2)c2cccc(=O)n2C3)c(=O)oc2cc3occ(C(C)(C)C)c3cc12`, for which the Potency is 12.6 µM (active). On the same count and under the same terms, to `CN(Cc1ccccc1)C(=O)c1ccc(NC(=O)Cc2cccc(NC(=O)C3CCCN(C(=O)CCc4ccccc4)C3)c2)cc1` (stereo unspecified) belongs 7.08 µM (active).

On to `O=C(CCCN1C(=O)/C(=C\c2ccco2)SC1=S)Nc1ccc2ccccc2c1`, for which the “activity change, negative = inhibition” value is -5.51% (inactive). `O=C1CN(C(=O)c2ccc(Cl)c(S(=O)(=O)N3CCc4ccccc43)c2)c2ccccc2N1`: the Potency is 12.6 µM (active). The same measure, in the same setting: to `CN1CCN(C(=O)CCN2C(=O)/C(=C/c3cccc(Br)c3)SC2=S)CC1` belongs 11.2 µM (active).

For the molecule `NC(=O)C1CCN(c2nc(C3CC3)nc3c2nnn3Cc2ccccc2Cl)CC1`, the Potency was 4.47 µM (active).

For the molecule `Cc1nn(-c2ccccc2)c(C)c1/C=N/n1c(-c2ccccc2Br)n[nH]c1=S`, the Potency is 14.1 µM (active). For the molecule `O=C(O)c1nn(CCOc2ccc(Cl)cc2Cl)c(=O)c2ccccc12`, the “activity change, negative = inhibition” value is -10% (inactive).

In the case of `COc1ccc(NC(=O)CCCn2cc([N+](=O)[O-])cn2)cc1`, the “activity change, negative = inhibition” value was -1.74% (inactive).

Regarding `CN(C)c1ccc2nc3ccc(=[N+](C)C)cc-3sc2c1`, the Potency was 0.0794 µM (active). The same measure, in the same setting: to `CC1=C(C(=O)NC2CC(C)(C)Cc3c2cnn3-c2ccc(C)cc2)OCCO1` (stereo unspecified) belongs 12.6 µM (active). Still for that read-out and setting: to `Cc1ccc(S(=O)(=O)N(C)C)cc1NC(=O)c1cncc(Br)c1` belongs 8.91 µM (active); to `COc1ccc(CNCc2ccc3ccccc3c2)c(OC)c1`, 11.2 µM (active); to `COc1cccc(-c2sc3ccc(OC)cc3c2-c2cc(F)cc(OC)c2)c1`, 11.2 µM (active).

Take `Cc1nn(C(C)C(=O)NCCC2=CCCCC2)c(=O)c2nn(-c3ccccc3)c(C)c12` (stereo unspecified): the Potency is 12.6 µM (active). On the same count and under the same terms, to `O=C(c1ccco1)N1CCN(C(=O)C2CCCc3c2[nH]c2ccc(Cl)cc32)CC1` (stereo unspecified) belongs 14.1 µM (active); to `O=c1cc(CSc2ccc(Cl)cc2)nc(-c2ccccn2)[nH]1`, 5.01 µM (active); to `Cc1nnnn1/C(=C\c1ccccc1)C(=O)OCC(=O)N1CC2(C)CC1CC(C)(C)C2` (stereo unspecified), 12.6 µM (active). Same read-out and setting: to `Cc1c(NC(=O)CSc2nnc3c4ccccc4n(CCc4ccccc4)c3n2)c(=O)n(-c2ccccc2)n1C` belongs 11.2 µM (active).

With `CC(C)c1ccc(/C=C/C(=O)NC(=S)NN2CCOCC2)cc1`, the “activity change, negative = inhibition” value was -43.1% (inactive).

For `COc1ccc(/C=N/NC(=O)c2cc(-c3ccccc3)nc3ccccc23)cc1O`, the “activity change, negative = inhibition” value is -17.6% (inactive).

Take `Cc1ccc(Nc2nc(=O)c3cccnc3s2)c(Br)c1`: the “activity change, negative = inhibition” value was -21.6% (inactive).

Turning to `O=C(CCCN1C(=O)/C(=C\c2cccs2)SC1=S)Nc1ccc(O)cc1`, the Potency is 11.2 µM (active). Still for that read-out and setting: to `CCC1OC(=O)C[C@@H](O)[C@H](C)[C@@H](OC2OC(C)CC(N(C)C)C2O)[C@@H](CC=O)C[C@@H](C)C(=O)/C=C/[C@]2(C)OC2C1C` (stereo partly specified) belongs 11.2 µM (active); to `COc1ccc(NC(=O)Cc2ccc(Cl)cc2)cc1S(=O)(=O)N1CCCCC1`, 12.6 µM (active). Same read-out and setting: to `Cc1[nH]c(=O)c(C(=O)/C=C/c2ccccc2)c2c1CCCC2` belongs 6.31 µM (active).

Regarding `CC(C)C[C@H](NC(=O)c1[nH]cnc1C(=O)Nc1ccc(CNC(=O)OC(C)(C)C)cc1)C(=O)OC(C)(C)C`, the Potency is 6.31 µM (active). Still for that read-out and setting: to `CC(C)C[C@H](NC(=O)c1nc[nH]c1C(=O)N1CCN(C(=O)OC(C)(C)C)CC1)C(=O)OC(C)(C)C` belongs 11.2 µM (active). Take `COc1ccc(NC(=O)N2CCCc3cc(C)ccc32)c(OC)c1`: the Potency is 14.1 µM (active). Same read-out and setting: to `CC(C)(C)c1ccc(C(=O)Nc2sc3c(c2C(=O)O)CCC3)cc1` belongs 11.2 µM (active). `COc1ccc(C(=O)NCC(=O)N/N=C(C)\C=C\c2ccccc2)cc1OC`: the “activity change, negative = inhibition” value is -5.66% (inactive).

Consider `COc1ccc(OCCOc2ccc(S(=O)(=O)N3CCCC3)cc2C(N)=O)cc1`, for which the Potency was 11.2 µM (active). Consider `COc1ccc(CCNC(=O)C(=O)NCC2OCCN2S(=O)(=O)c2ccc3c(c2)OCCO3)cc1OC` (stereo unspecified), for which the Potency is 11.2 µM (active). With `COC(=O)[C@H](Cc1ccccc1)N(C)S(=O)(=O)c1cccc(S(=O)(=O)N(C)[C@@H](Cc2ccccc2)C(=O)OC)c1`, the Potency is 12.6 µM (active). The same measure, in the same setting: to `O=C(NCc1ccccn1)c1cc(-c2ccc(-c3ccccc3)cc2)nc2ccccc12` belongs 15.8 µM (active). Regarding `CCCN(CCC)S(=O)(=O)c1ccc(C(=O)NCc2ccco2)cc1`, the Potency is 12.6 µM (active). Same read-out and setting: to `CC(C)N1CCC(N2CCN(Cc3ccc(-c4ccc(Cl)cc4)o3)CC2CCO)CC1` (stereo unspecified) belongs 6.31 µM (active); to `CCN(CC)CCC[C@H](C)Nc1c2ccc(Cl)cc2nc2ccc(OC)cc12`, 0.178 µM (active). `OC1(c2cccs2)CN(c2ccc(Cl)cc2)C2=[N+]1CCCC2` (stereo unspecified): the Potency was 10 µM (active). On the same count and under the same terms, to `O=C(Nc1nnc(SCC(=O)N2CCCC2)s1)C1CC(=O)N(c2ccc(F)cc2)C1` (stereo unspecified) belongs 11.2 µM (active). On to `Cc1ccc(C)c(/C=C/C(=O)c2ccccc(=O)c2O)c1`, for which the Potency is 14.1 µM (active).

In the case of `C[C@@H]1c2cccc(O)c2C(O)=C2C(=O)[C@@]3(O)C(O)=C(C(N)=O)C(=O)[C@@H](N(C)C)[C@@H]3[C@@H](O)[C@@H]21`, the Potency is 4.47 µM (active).

On to `Cc1ccc(NC(=O)c2nnn(CC(=O)Nc3ccc4c(c3)OCO4)c2N)cc1C`, for which the “activity change, negative = inhibition” value was -13.9% (inactive).

Regarding `Cc1ccccc1C(=O)Nc1ccc2c(c1)CCCN2C(=O)c1cccs1`, the Potency is 12.6 µM (active).

Consider `Cc1nc2scc(C)n2c(=O)c1S(=O)(=O)NCc1ccccc1Cl`, for which the “activity change, negative = inhibition” value was -15.8% (inactive). `Cc1ccc(-n2nnnc2Sc2nc([N+](=O)[O-])nn2C)cc1C`: the Potency is 3.55 µM (active). Still for that read-out and setting: to `CC(=O)c1ccc(N/N=C(/C(N)=O)C2=NC(C)(C)Cc3ccccc32)cc1` belongs 7.08 µM (active); to `CCCCOc1ccc(NC2=NC3(CCCC3)N=C(N)N2)cc1`, 1.41 µM (active). Take `CC(NC(=O)Nc1ccc(Cl)cc1)c1ccc2c(c1)OCO2` (stereo unspecified): the “activity change, negative = inhibition” value was -25.1% (inactive). In the case of `Cc1ccccc1-c1cc(C(=O)n2cccn2)c2cc(Cl)ccc2n1`, the “activity change, negative = inhibition” value was -11% (inactive). Turning to `CC(=O)c1c(C)cc(C)c(CSc2nc(C)cc(=O)[nH]2)c1C`, the “activity change, negative = inhibition” value was -19.7% (inactive). On to `O=C(CCC1N=C2c3ccccc3N=C(SCC(=O)NCc3ccco3)N2C1=O)NCc1ccco1` (stereo unspecified), for which the “activity change, negative = inhibition” value is -31.8% (inactive). `CCc1ccccc1Nc1nc(N)nc(COC(=O)CCC(=O)c2ccc(F)cc2)n1`: the Potency was 8.91 µM (active). With `COc1cc(-c2ccc(Nc3ccccc3C(=O)O)c(OC)c2)ccc1Nc1ccccc1C(=O)O`, the Potency is 12.6 µM (active). On the same count and under the same terms, to `CCOc1ccc(Cl)cc1C1=CC(=O)C[C@H](c2ccc(OC)cc2)C1` belongs 14.1 µM (active); to `CCN(CCN1CCCC1)C(=O)c1cc(COc2ccccc2SC)on1`, 15.8 µM (active). As to `COc1ccc(S(=O)(=O)N/N=C(/C)c2ccco2)cc1`, the “activity change, negative = inhibition” value is -6.45% (inactive). For the molecule `Cc1ccccc1C(=O)N1CCN(c2ccc(NC(=O)c3ccc([N+](=O)[O-])o3)cc2)CC1`, the Potency was 10 µM (active). With `COC(=O)C(NC(=O)c1ccccc1C)(Nc1ncc(S(=O)(=O)c2ccc([N+](=O)[O-])cc2)s1)C(F)(F)F` (stereo unspecified), the Potency is 7.94 µM (active). Same read-out and setting: to `CCC(C(=O)O)C1OC(C(C)C(O)C(C)C(=O)C(CC)C2OC3(C=CC(O)C4(CCC(C)(C5CCC(O)(CC)C(C)O5)O4)O3)C(C)CC2C)C(C)CC1C` (stereo unspecified) belongs 0.251 µM (active); to `O=C(Nc1ccc(F)cc1F)c1ccc2c(c1)[nH]c(=O)n2Cc1ccc(F)cc1`, 12.6 µM (active); to `ClC(/C=N/n1cnnc1)=C/c1ccccc1`, 14.1 µM (active). Still for that read-out and setting: to `O=C(Nc1nc(-c2ccccn2)cs1)C1COc2ccccc2O1` (stereo unspecified) belongs 6.31 µM (active); to `Cc1cccc2cc3c(nc12)SC(=NCC1CCCO1)N(Cc1ccco1)C3` (stereo unspecified), 1.78 µM (active); to `CCN1C(=O)[C@@H]2Cc3c([nH]c4ccccc34)C(c3ccc(OC)cc3)N2C1=S` (stereo partly specified), 15.8 µM (active). Take `O=C(N[C@@H](Cc1ccccc1)C(=O)CCl)OCc1ccccc1`: the “activity change, negative = inhibition” value is 2.15% (inactive).
